{"source": "the supplement of paper PMC8728848", "binders": {"B1": {"name": "MGL2 (Mus musculus), Q8JZN1 (protein)", "chain": "MTMRYENFQNLEREEKNQEMRNGDKKGGMESPKFALIPSQSFLWRILSWTHLLLFSLGLSLLLLVVISVIGSQNSQLRRDLGTLRAILDNTTSKIKAEFQSLDSRADNFEKGISSLKVDVEDHRQELQAGRDLSQKVTSLESTLEKREQALKTDLSDLTDHVQQLETDLKALTCQLANLKNNGSEVACCPLHWTEHEGSCYWFSESEKSWPEADKYCRLENSHLVVVNSLEEQNFLQNRLANVLSWMGLTDQNGPWRWVDGTDFDKGFKNWRPLQPDNWHGHMLGGGEDCAHFSYDGRWNDDVCQRHYHWICETELGKASSAHSPQLIASVP"}}, "test_in_all_cases": "glycan array binding signal (z-score within array); higher = stronger binding", "details_in_all_cases": "glycan notation: IUPAC condensed, linker removed", "key": {"[1]": {"target": "GalNAc(a1-3)GalNAc(b1-3)Gal(a1-4)Gal(b1-4)Glc", "procedure,_shortened": "(§1)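 Arrays were curated from the Consortium for Functional Glycomics database, 3228 in total, and kept only where the protein sequence was available. Binding is expressed as a within-array Z-score. This score was averaged across arrays of the same protein sequence at different concentrations or buffers and across linkers, and negative values can be read as non-binding.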"}, "GalNAc(b1-3)Gal": {"target": "GalNAc(b1-3)Gal", "procedure,_shortened": "as §1"}, "GalNAc(b1-3)GlcNAc": {"target": "GalNAc(b1-3)GlcNAc", "procedure,_shortened": "as §1"}, "GalNAc(b1-4)GlcNAc": {"target": "GalNAc(b1-4)GlcNAc", "procedure,_shortened": "as §1"}, "[2]": {"target": "GalNAc(b1-4)GlcNAc(b1-3)GalNAc(b1-4)GlcNAc", "procedure,_shortened": "as §1"}, "GalNAc(b1-4)GlcNAc6S": {"target": "GalNAc(b1-4)GlcNAc6S", "procedure,_shortened": "as §1"}, "[3]": {"target": "Glc(a1-6)Glc(a1-6)Glc(a1-6)Glc", "procedure,_shortened": "as §1"}, "Glc(b1-6)Glc": {"target": "Glc(b1-6)Glc", "procedure,_shortened": "as §1"}, "GlcA(b1-3)Gal": {"target": "GlcA(b1-3)Gal", "procedure,_shortened": "as §1"}, "GlcA(b1-3)GlcNAc": {"target": "GlcA(b1-3)GlcNAc", "procedure,_shortened": "as §1"}, "[4]": {"target": "GlcNAc(b1-3)Gal(b1-4)GlcNAc(b1-3)Gal(b1-4)GlcNAc(b1-3)Gal(b1-4)GlcNAc(b1-3)Gal(b1-4)GlcNAc(b1-2)[GlcNAc(b1-3)Gal(b1-4)GlcNAc(b1-3)Gal(b1-4)GlcNAc(b1-3)Gal(b1-4)GlcNAc(b1-3)Gal(b1-4)GlcNAc(b1-6)]Man(a1-6)[GlcNAc(b1-3)Gal(b1-4)GlcNAc(b1-3)Gal(b1-4)GlcNAc(b1-3)Gal(b1-4)GlcNAc(b1-3)Gal(b1-4)GlcNAc(b1-2)Man(a1-3)]Man(b1-4)GlcNAc(b1-4)[Fuc(a1-6)]GlcNAc", "procedure,_shortened": "as §1"}, "[5]": {"target": "GlcNAc(b1-3)Gal(b1-4)GlcNAc(b1-6)[Gal(b1-3)]GalNAc", "procedure,_shortened": "as §1"}, "GlcNAc(b1-6)GalNAc": {"target": "GlcNAc(b1-6)GalNAc", "procedure,_shortened": "as §1"}, "[6]": {"target": "Man(a1-2)Man(a1-2)Man(a1-3)Man", "procedure,_shortened": "as §1"}, "[7]": {"target": "Man(a1-3)[Man(a1-6)]Man(a1-6)[Man(a1-2)Man(a1-3)]Man(b1-4)GlcNAc(b1-4)GlcNAc", "procedure,_shortened": "as §1"}, "[8]": {"target": "Neu5Ac(a2-3)Gal(b1-3)GlcNAc(b1-3)Gal(b1-4)GlcNAc", "procedure,_shortened": "as §1"}, "[9]": {"target": "Neu5Ac(a2-3)Gal(b1-3)[Fuc(a1-4)]GlcNAc", "procedure,_shortened": "as §1"}, "[10]": {"target": "Neu5Ac(a2-3)Gal(b1-4)GlcNAc(b1-2)Man", "procedure,_shortened": "as §1"}, "[11]": {"target": "Neu5Ac(a2-3)Gal(b1-4)GlcNAc(b1-3)Gal", "procedure,_shortened": "as §1"}, "[12]": {"target": "Neu5Ac(a2-3)Gal(b1-4)GlcNAc(b1-3)Gal(b1-4)GlcNAc(b1-2)Man(a1-3)[Neu5Ac(a2-3)Gal(b1-4)GlcNAc(b1-3)Gal(b1-4)GlcNAc(b1-2)Man(a1-6)]Man(b1-4)GlcNAc(b1-4)GlcNAc", "procedure,_shortened": "as §1"}, "[13]": {"target": "Neu5Ac(a2-3)Gal(b1-4)[Fuc(a1-3)]GlcNAc(b1-3)Gal(b1-4)GlcNAc", "procedure,_shortened": "as §1"}, "[14]": {"target": "Neu5Ac(a2-3)Gal(b1-4)[Fuc(a1-3)]GlcNAc(b1-6)[Gal(b1-3)]GalNAc", "procedure,_shortened": "as §1"}, "[15]": {"target": "Neu5Ac(a2-6)Gal(b1-4)GlcNAc(b1-2)Man", "procedure,_shortened": "as §1"}, "[16]": {"target": "Neu5Ac(a2-6)Gal(b1-4)GlcNAc(b1-2)Man(a1-6)[Gal(b1-4)GlcNAc(b1-2)Man(a1-3)]Man(b1-4)GlcNAc(b1-4)GlcNAc", "procedure,_shortened": "as §1"}, "[17]": {"target": "Neu5Ac(a2-8)Neu5Ac(a2-8)Neu5Ac(a2-3)[Gal(b1-3)GalNAc(b1-4)]Gal(b1-4)Glc", "procedure,_shortened": "as §1"}, "Neu5Ac(b2-6)GalNAc": {"target": "Neu5Ac(b2-6)GalNAc", "procedure,_shortened": "as §1"}}, "note": "The sample as a whole holds a higher share of the strongest signals than the screen did.", "data": [{"binder": "B1", "values": [{"measurement": "glycan array binding signal (z-score)", "setting": "[1]", "result": -0.259}, {"measurement": "glycan array binding signal (z-score)", "setting": "GalNAc(b1-3)Gal", "result": 4.95}, {"measurement": "glycan array binding signal (z-score)", "setting": "GalNAc(b1-3)GlcNAc", "result": 8.82}, {"measurement": "glycan array binding signal (z-score)", "setting": "GalNAc(b1-4)GlcNAc", "result": 5.73}, {"measurement": "glycan array binding signal (z-score)", "setting": "[2]", "result": 2.48}, {"measurement": "glycan array binding signal (z-score)", "setting": "GalNAc(b1-4)GlcNAc6S", "result": 3.46}, {"measurement": "glycan array binding signal (z-score)", "setting": "[3]", "result": 0.014}, {"measurement": "glycan array binding signal (z-score)", "setting": "Glc(b1-6)Glc", "result": -0.253}, {"measurement": "glycan array binding signal (z-score)", "setting": "GlcA(b1-3)Gal", "result": -0.219}, {"measurement": "glycan array binding signal (z-score)", "setting": "GlcA(b1-3)GlcNAc", "result": 0.307}, {"measurement": "glycan array binding signal (z-score)", "setting": "[4]", "result": -0.062}, {"measurement": "glycan array binding signal (z-score)", "setting": "[5]", "result": -0.047}, {"measurement": "glycan array binding signal (z-score)", "setting": "GlcNAc(b1-6)GalNAc", "result": 6.85}, {"measurement": "glycan array binding signal (z-score)", "setting": "[6]", "result": -0.161}, {"measurement": "glycan array binding signal (z-score)", "setting": "[7]", "result": -0.006}, {"measurement": "glycan array binding signal (z-score)", "setting": "[8]", "result": -0.274}, {"measurement": "glycan array binding signal (z-score)", "setting": "[9]", "result": -0.173}, {"measurement": "glycan array binding signal (z-score)", "setting": "[10]", "result": -0.034}, {"measurement": "glycan array binding signal (z-score)", "setting": "[11]", "result": -0.3}, {"measurement": "glycan array binding signal (z-score)", "setting": "[12]", "result": 0.166}, {"measurement": "glycan array binding signal (z-score)", "setting": "[13]", "result": -0.189}, {"measurement": "glycan array binding signal (z-score)", "setting": "[14]", "result": -0.139}, {"measurement": "glycan array binding signal (z-score)", "setting": "[15]", "result": -0.19}, {"measurement": "glycan array binding signal (z-score)", "setting": "[16]", "result": -0.174}, {"measurement": "glycan array binding signal (z-score)", "setting": "[17]", "result": -0.194}, {"measurement": "glycan array binding signal (z-score)", "setting": "Neu5Ac(b2-6)GalNAc", "result": -0.176}]}]}
